Measured values: PubChem BioAssay AID602252 (Broad Institute, 2012)
Hit rate of the full screen: of about 300,000 compounds, about 2,700 (0.9%) were called active. Only a selection was taken, and actives are over-represented in it overall. Values without a mark were called inactive.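 Rule for the calls: active = mean inhibition of at least 30% with at least half of replicates also reaching 30%; inconclusive = no clear call, values can overlap the other calls; inactive = the rest.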

biological target: Golgi-associated PDZ and coiled-coil motif-containing protein (Homo sapiens) (UniProt Q9HD26); assay: untagged CAL PDZ binding inhibitors, primary screen, biochemical, fluorescence polarization, HTS (AID 602252); settings: purified CAL PDZ, TMR-peptide fluorescence polarization, 1 h; at 24.9 µM; hits give high values;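 note: 0% = DMSO neutral control and 100% = excess unlabeled competitor peptide PRC23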

In order of rising inhibition:
1. NS(=O)(=O)c1ccc(CCNC(=O)c2ccc(Cl)c(S(=O)(=O)N3CCCCCC3)c2)cc1  -16.5%
2. CS(=O)(=O)N(CC(=O)Nc1ccc(F)cc1)C1CCCCC1  -14.6%
3. CCN(CC)S(=O)(=O)c1ccc(N2CCOCC2)c(NC(=O)C(C)Oc2ccc(F)cc2)c1 (configuration not stated)  -9.92%
4. O=C(COc1ccccc1F)Nc1nc(-c2ccccn2)cs1  -7.77%
5. COc1cccc(CC(=NO)c2cccc(OC)c2)c1  -7.29%
6. COC[C@@H]1NS(=O)(=O)c2ccc(Br)cc2O[C@H]1c1ccccc1  -7.2%
7. O=C(NN=Cc1ccccc1O)NN=Cc1ccccc1O  -7.2%
8. COc1ccc(-c2ccc3c(c2)C2CC3CCN2CCC#N)cc1 (configuration not stated)  -7.19%
9. O=c1ccnc(Nc2ccc(Cl)cc2)[nH]1  -6.21%
10. COc1cc(C(=O)CCc2ccc3c(c2)OCO3)cc(OC)c1OC  -5.96%
11. OC(COc1ccccc1)CN1CCN(c2cccc(Cl)c2)CC1 (configuration not stated)  -5.9%
12. COc1cc(OC)cc(-c2nnc(N(C)C(=O)c3ccncc3)s2)c1  -5.84%
13. CCCc1cc(-c2n[nH]c(=S)n2Cc2ccccc2)cs1  -5.83%
14. CCOC(=O)c1sc2nc(C)[nH]c(=O)c2c1C  -5.61%
15. Cc1ccc(OCC(=O)Nc2ccc(S(=O)(=O)Nc3ccccn3)cc2)cc1  -5.23%
16. CN(Cc1nc2ccc(F)cc2[nH]1)Cc1nc(CC2CC2)no1  -5.2%
17. CCN(CC(=O)NCc1ccco1)S(=O)(=O)c1ccc(F)cc1  -5.17%
18. O=C1c2ccccc2C(=O)C1C(=O)C1CC1  -5.16%
19. Cc1ccc(S(=O)(=O)N2C[C@@H]3CCCC[C@@H]3[C@@H](C)[C@H]2c2cn(Cc3ccccc3)c3ccc(F)cc23)cc1  -5.03%
20. O=C(c1ccc2c(c1)C(=O)N(Cc1ccncc1)C2=O)N1CCN(S(=O)(=O)c2ccc(OC(F)(F)F)cc2)CC1  -4.84%
21. Oc1ccc(-c2[nH]ncc2-c2nc3ccccc3s2)c(O)c1  -4.79%
22. Cn1c(-c2ccccc2)c[n+]2c1CCCCC2  -4.71%
23. O=C(c1cc(COc2cccc(C(F)(F)F)c2)on1)N1CCSCC1  -4.68%
24. CC(=O)Nc1ccc(NC(=O)COc2ccc(-c3ccccc3)cc2)cc1  -4.37%
25. COc1ccc(Cn2cc(CN3CCS(=O)(=O)N(Cc4ccc(-c5cccc(Cl)c5)cc4)C(C)C3=O)nn2)cc1 (configuration not stated)  -4.3%
26. COc1ccc(OCc2cc(C(=O)N3CCCC3)no2)c2ccccc12  -4.16%
27. Cc1ccc(OCCNC(=O)c2cccc(S(=O)(=O)N3CCN(Cc4ccccc4)CC3)c2)cc1  -4.14%
28. CC(=O)Nc1ccc(C(=O)Nc2cc(S(=O)(=O)N3CCOCC3)ccc2N2CCOCC2)cc1  -4.08%
29. C[C@H](CO)N1C[C@H](C)[C@@H](CN(C)Cc2ccc(-c3ccccc3)cc2)Oc2ccc(NC(=O)Cn3cnnn3)cc2C1=O  -3.86%
30. CC(CN1CCOCC1)OC(=O)c1ccc(C(C)(C)C)cc1 (configuration not stated)  -3.82%
31. CN(C)CCNC(=O)c1ccc(Cl)c2cc3ccccc3nc12  -3.6%
32. COc1cc2c(cc1OC)C(Cc1cc(OC)c(OC)cc1[N+](=O)[O-])=NCC2  -3.58%
33. CN(C)S(=O)(=O)c1cccc(NC(=O)COc2ccc3ccccc3c2)c1  -3.42%
34. CCOC(=O)Cc1csc(NC(=O)COc2ccc3c(C)cc(=O)oc3c2)n1  -3.4%
35. C[C@H](NC(=O)c1ccccc1)C(=O)OCC(=O)c1c[nH]c2ccccc12  -2.85%
36. Cc1cccc(NC(=S)N2CCC(C(=O)c3ccc(F)cc3)CC2)c1  -2.74%
37. CC(C)C[C@H]1CN([C@@H](CC(C)C)CN2CCC[C@@H]2CN2C(=O)C(=O)NC[C@@H]2Cc2ccccc2)C(=O)C(=O)N1CCc1ccccc1  -2.72%
38. CCN1C[C@@H]2[C@@H]3C(=O)N(C)C(=O)[C@@H]3[C@](C)(C1=O)N2C(=O)c1ccccc1  -2.56%
39. COc1ccccc1CNC(=O)c1ccc(Cl)c(S(=O)(=O)N2CCCC2)c1  -2.41%
40. CN(c1ccccc1)S(=O)(=O)c1ccc(C(=O)N2CCN(c3ccccc3Cl)CC2)cc1  -2.37%
41. CC(CN1CCOCC1)OC(=O)c1ccc(Cl)cc1Cl (configuration not stated)  -2.34%
42. O=C(N[C@H]1C/C=C\C(c2ccc(F)cc2)N(Cc2ccccc2)C(=O)C1)OCC1c2ccccc2-c2ccccc21 (some centres not stated)  -2.32%
43. Cc1ccccc1NCC(=O)N/N=C\c1ccc([N+](=O)[O-])s1  -2.26%
44. O=C1NC[C@@H](c2ccccc2)OC(=O)[C@H](Cc2ccc(F)cc2)CC/C=C/C[C@H]1CC(=O)N(CCO)Cc1ccccc1  -2.15%
45. O=C(CSc1nnc(CN2CCCC2)n1-c1ccc(F)cc1)c1ccc2c(c1)OCO2  -2.04%
46. O=C(O)CN(Cc1ccco1)S(=O)(=O)c1ccccc1  -2.04%
47. Cc1ccc(C(=O)C[n+]2cc(-c3ccccc3)n3c2CCCCC3)cc1  -2%
48. CC(C)Cc1nnc(NC(=O)CCc2ccccc2)s1  -1.93%
49. O=C(Nc1cccc(-c2nnc(-c3ccccc3)o2)c1)C1CCCO1 (configuration not stated)  -1.93%
50. Cc1cc(C)c2c(-n3cccc3)c(NC(=O)OCc3ccccc3)sc2n1  -1.91%
51. COc1ccc2c(CC(=O)Nc3nnc(C4CC4)s3)coc2c1  -1.76%
52. COc1ccc(CCNC(=O)c2ccc(NC(=O)CC3SC(N4CCCCC4)=NC3=O)cc2)cc1OC (configuration not stated)  -1.27%
53. CCOC(=O)c1sc2nc(CSCC(=O)OCc3ccc(C(=O)OC)o3)[nH]c(=O)c2c1C  -1.2%
54. CC(C)(C)OC(=O)N(Cc1ccccc1)Cc1ccc(OCc2cccc(NC(=O)c3ccccc3)c2)cc1  -1.04%
55. O=C(O)c1cccc(S(=O)(=O)Nc2ccc(O)cc2Sc2nc3ccccc3s2)c1  -1.01%
56. Cc1ccc(S(=O)(=O)CCC(=O)OCC(=O)N(C)Cc2ccccc2)cc1  -0.906%
57. Cc1cc(O)ccc1-c1cnc2ccccc2n1  -0.904%
58. OC(CNCc1ccc2c(c1)OCO2)COc1ccccc1 (configuration not stated)  -0.826%
59. CN(C)S(=O)(=O)c1cccc(NC(=O)COC(=O)/C=C/c2cccs2)c1  -0.792%
60. COc1cccc2oc(CCc3ccccc3)cc(=O)c12  -0.506%
61. O=C(COC(=O)CNC(=O)c1ccccc1F)NCC(F)(F)F  -0.464%
62. CCn1c(-c2ccncc2)n[nH]c1=S  -0.231%
63. O=C1NC(c2ccccc2)Cc2ccncc21 (configuration not stated)  0.221%
64. COC(=O)Nc1sc2nc(C)cc(C)c2c1-n1cccc1  0.432%
65. CC(C)c1nc2ccc(C(=O)O)cc2[nH]1  1.18%
66. CCOc1ccc(S(=O)(=O)Nc2nc3cc(OC)ccc3s2)cc1  1.2%
67. Cc1ccc(S(=O)(=O)N(C)C)cc1NC(=O)CN1c2cccc3cccc(c23)S1(=O)=O  1.34%
68. COc1ccc(C(=O)NCC(=O)N/N=C/c2ccc([N+](=O)[O-])s2)cc1OC  1.89%
69. CCC1([N+](=O)[O-])COC(c2ccc(C(C)C)cc2)OC1 (configuration not stated)  2.08%
70. COc1ccccc1NC1=NC(c2ccc(Cl)cc2)N=C(N)N1 (configuration not stated)  2.25%
71. Cc1csc(NC(=O)C2CCN(S(=O)(=O)c3ccccc3)CC2)n1  3.13%
72. CN(C(=O)C1CCOC1)c1nnc(-c2cccnc2)s1 (configuration not stated)  5.89%
73. CCC(C)NC(=O)CN(C1CCCCC1)S(C)(=O)=O (configuration not stated)  7.29%

For `Oc1ccc(-c2nc3ccccc3nc2-c2ccc(O)cc2O)c(O)c1`, the inhibition was 89% (active).
For `Cc1cc(=O)oc2cc(OCC(=O)Nc3nnc(C4CC4)s3)ccc12`, the inhibition was 51.4% (active).
In the case of `Cc1ccc(C(=O)OC(C)CN2CCOCC2)cc1` (configuration not stated), the inhibition is reported as 70.2% (active).
In the case of `OC(CNCCc1ccc(Cl)cc1Cl)COc1ccccc1` (configuration not stated), the inhibition is reported as 64.2% (active).
`COc1cccc(OCc2cc(C(=O)N3CCN(C(=O)c4ccco4)CC3)no2)c1` was tested, and the inhibition was 139% (active).
With `O=C(O)CN(Cc1ccco1)S(=O)(=O)c1ccc(F)cc1` the inhibition was 41.2% (active).
`CCOC(=O)c1sc2nc(CSc3ccccc3)[nH]c(=O)c2c1C` was tested, and the inhibition was 82.4% (active).
For `CN(C(=O)c1ccno1)c1nnc(-c2cccnc2)s1`, the inhibition was 79.5% (active).
With `CN(C)S(=O)(=O)c1cccc(NC(=O)Cc2ccsc2)c1` the inhibition was 56.9% (active).
For `CC1(C)N=C(N)NC(Nc2ccc(Cl)cc2)=N1`, the inhibition was 46.4% (active).
With `CNN/C(N=Cc1ccc([N+](=O)[O-])s1)=N\S(=O)(=O)c1cc(C)c(Cl)cc1SCc1ccccc1` the inhibition was 66.8% (active).
In the case of `COc1ccc(S(=O)(=O)Nc2ccc(O)c(Sc3nc4ccccc4s3)c2)cc1`, the inhibition is reported as 40.1% (active).
With `CS(=O)(=O)N(CC(=O)Nc1ccc(Cl)c(Cl)c1)C1CCCCC1` the inhibition was 51.4% (active).
In the case of `O=C(Nc1nnc(CCc2ccccc2)s1)C1CCCO1` (configuration not stated), the inhibition is reported as 32% (active).
`Clc1ccc(C[n+]2cc(-c3ccc(Cl)cc3)n3c2CCC3)cc1` was tested, and the inhibition was 36.9% (active).
With `Cc1cc(C)c2c(-n3cccc3)c(C(=O)NNS(=O)(=O)c3ccc(F)cc3)sc2n1` the inhibition was 44.4% (active).
With `O=C(CNC(=O)c1ccccc1F)OCC(=O)c1c[nH]c2ccccc12` the inhibition was 53.7% (active).
With `Cc1ccc(OCC(=O)Nc2ccc(-c3nc4ncccc4o3)cc2)cc1` the inhibition was 46% (active).
In the case of `OC(c1nc2ccc(F)cc2[nH]1)C(O)c1nc2ccc(F)cc2[nH]1` (configuration not stated), the inhibition is reported as 37% (active).
